# High-throughput results as filed in PubChem.
# Lamin A splicing = modulators of lamin A splicing. HeLa LMNA splicing GFP/RFP minigene ratio, 48 h. Potency, µM (top dose mostly 46.1 µM), for inactives: at the highest dose ratio change, negative = inhibition, actives largely listed as inhibitors. 200,000 tested, 0.01% active. AID 1487; active = well fitted inhibition curve with a large enough effect in the signal ratio, with a control signal flat, not every such curve was filed as active; inconclusive = small, poorly fitted or top-dose-only effect, or effect the other way, or a change in a side signal; the % refers to the signal ratio; also: % is scaled to controls: 0 for no effect and ±100 for the full control effect
#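 Read-out is the ratio of GFP to DsRed2 object intensity, acquired by 488 nm laser-scanning cytometry on HeLa lamin A-EGFP minigene reporter cells. Compound incubation 48 hrs at 37 °C in Opti-MEM with 2% FBS; DMSO 0.5% final.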
# Rango release inh = inhibition of RanGTP-driven Rango-importin beta dissociation. O95149+P62826. Biochemical FRET Rango-importin beta, RanGTP-induced dissociation. Potency, µM (highest dose often 46.1 µM), for the others: top-dose activity change, negative = inhibition. 340,000 tested, 0.071% active; calls by dose curve; also: % of control where 0% means no effect; nearly all actives have a fitted effect of over 45% in size
#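 Compounds sat 5 min at room temperature with 0.1 uM Rango biosensor plus 0.25 uM importin beta, then FRET pre-read. RanGTP-RCC1 (0.6 uM Ran, 2mM GTP, 0.2 uM RCC1) added for 45 min, and the CFP/YFP post-read measured blocked complex dissociation.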
# Rango-impB inh = inhibitors of Rango-importin beta complex formation; Rango CFP/YFP FRET sensor + importin beta, 45 min; Potency, µM (titrated, usually from 92.2 µM), without a hit: at the top dose inhibition of complex formation; 340,000 tested, 0.031% active; calls by dose curve;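 also: 0% = DMSO wells and 100% = buffer wells lacking importin beta; nearly all actives have a fitted effect of over 15% in size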
#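 FRET biosensor Rango (snurportin 1 IBB between N-terminal EYFP and C-terminal Cerulean), 50 nM in PBS/1 mM DTT/0.02% Tween-20/0.1% BSA, preincubated 5 min RT with compound; 0.125 microM importin beta added, 45 min RT, CFP/YFP FRET ratio read.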
# Luc counter = Kinase-Glo luciferase inhibition (counter-screen); Q27757; Kinase-Glo luciferase, ATP luminescence, 8 min; 200,000 tested, 0.28% active; Potency, µM (titrated, usually from 38.3 µM), for the others: top-dose activity change, negative = inhibition, usual class: inhibitors; AID 1379; also: % is scaled to controls: 0 for no effect and ±100 for the full control effect; nearly all actives have a fitted effect of over 60% in size
#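 Light output from Kinase-Glo luciferase with luciferin and 10 uM ATP in 50 mM imidazole pH 7.2, KCl, MgCl2, Tween 20, BSA; compound pin-delivered, 8-min ambient incubation, then luminescence read.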
# Tb PFK inh-1 = inhibitors of T. brucei phosphofructokinase; 330,000 tested, 0.17% active; Potency, µM (doses to about 57.5 µM), for inactives: at the top dose activity, negative = inhibition, hits mostly inhibitors; T. brucei PFK, ADP-Glo luminescence; AID 485367;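 also: 0% = uninhibited 1x PFK enzyme wells and -100% = no-enzyme wells; nearly all actives have a fitted effect of over 60% in size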
#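 Luminescent ADP detection (ADP-Glo, two-step: ATP depletion then ADP-to-ATP conversion for luciferase) reported PFK activity after 45 min room-temperature reaction of 1.25 nM enzyme with 0.5 mM F6P and 0.1 mM ATP at pH 8.0.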
# Chronic BCR inh = chronic active BCR signaling inhibition | ABC-DLBCL IkBa-CBG/CBR reporter, luminescence ratio, 4 h | Potency, µM (series often up to 46.1 µM), without a hit: at the highest dose activity change, negative = inhibition, usual class: inhibitors | 340,000 tested, 0.05% active; active = well fitted inhibition curve with a large enough effect in the signal ratio, with a control signal flat, not every such curve was filed as active; inconclusive = small, poorly fitted or top-dose-only effect, or effect the other way, or a change in a side signal; the % refers to the signal ratio;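 also: plate controls were basal doxycycline-induced cells for no effect and cells given 10 µM MG132 for full effect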
#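 Concentration-response series (up to 46 uM) were applied to TMD8 dual-reporter cells for 4 h at 37C with doxycycline. Green/red ratio, after filter-overlap correction, defined %Activity; red signal alone was normalised to basal cells and zero luminescence.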
# Tb PFK KinaseGlo = orthogonal confirmation of T. brucei phosphofructokinase inhibitors. shares compounds with Tb PFK inh-1. Tb PFK enzyme, ATP depletion, Kinase-Glo Plus luminescence. Potency, µM (top dose mostly 57.5 µM), for the others: at the top dose inhibition. 1,100 tested, 47% active. AID 504636; calls by dose curve; also: nearly all actives have a fitted effect of over 60% in size
# Tb PFK inh-2 = T. brucei PFK enzyme inhibition, hit validation; shares compounds with Tb PFK inh-1; purified T. brucei PFK, ADP-Glo luminescence, 45 min; Potency, µM (series often up to 57.5 µM), without a hit: at the highest dose activity change, negative = inhibition, actives largely listed as inhibitors; 1,100 tested, 41% active;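 also: plate controls were full PFK enzyme control for no effect and no enzyme control for full effect; nearly all actives have a fitted effect of over 60% in size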
# * = called active by the depositor; ? = inconclusive; · = no result given; [ ] = remark or other dose. Shown are actives, neighbours in structure and some others; about 0.44% of the full set was active somewhere. Unless noted, calls follow the shape of the dose curve; as a rule, active = well fitted curve in the direction sought with a large enough effect; inconclusive = small, poorly fitted or top-dose-only effect, or another doubt; inactive = no such curve, though single readings can be large; an effect the other way counts as inactive or inconclusive. Potency is read from the fitted curve at half-maximal effect.
SMILES,Lamin A splicing,Rango release inh,Rango-impB inh,Luc counter,Tb PFK inh-1,Chronic BCR inh,Tb PFK KinaseGlo,Tb PFK inh-2
COc1cc(N2CCOCC2)ccc1/C=C1\C(=O)NC(=O)N(Cc2cccs2)C1=O,·,-16%,?,-6%,8%,1%,·,·
Cc1nc2cc([N+](=O)[O-])ccc2c(=O)n1-c1cccc(Br)c1,·,-2%,2%,·,·,·,·,·
COc1ccc(Nc2nc(C)cc(=O)[nH]2)cc1,2%,-9%,5%,19%,12µM*,19%,13µM*,24µM*
CC(C)CN1C(=S)SC(C)(C)C1n1oc(=O)n(-c2ccc(Cl)cc2)c1=O (centres undefined),-15%,-4%,0%,0%,27µM*,?,3%,-4%
O=C(COc1ccc(Cl)cc1)N1CCN(Cc2ccc([N+](=O)[O-])cc2)CC1,-24%[46 µM],11%,0%,0%,-23%,8%,·,·
Oc1cccc2cccnc12,?,·,·,-1%[7.66 µM],1%,?,·,·
CCOP(=O)(OCC)C(O)c1ccc(N(C)C)cc1 (centres undefined),·,-14%,-5%,·,0%,-6%,·,·
O=C(CCN1CCN(Cc2ccccc2)CC1)NNC(=O)Cc1ccc(Cl)c(Cl)c1,12%,3%,1%,0%,17µM*,-3%,8.5µM*,11µM*
COc1ccc2c(c1O)-c1c(OC)c(OC)cc3c1[C@@H](C2)N(C)CC3,·,·,·,-9%,·,·,·,·
CCOC(=O)CN(C(=O)CSc1nnc(CNc2ccc(F)cc2)o1)c1ccccc1,-10%,2%,-2%,-2%,24µM*,6%,13µM*,27µM*
O=[N+]([O-])c1ccc(NCc2ccc3c(c2)OCO3)cc1,19%[46 µM],-15%,-3%,0%,6µM*,0%,4.8µM*,12µM*
COc1ccc(N2CCN(C(=O)CSc3nnc(CNc4ccccc4)o3)CC2)cc1,-13%,3%,4%,1%,?,-1%,19µM*,30µM*
Brc1cccc(CNCCc2ccc3c(c2)OCO3)c1,·,3%,0%,·,-23%,0%,·,·
CCSS(=O)(=O)c1cccc2cccnc12,·,1%,1%,·,21µM*,?,8.5µM*,19µM*
C[C@H](NC(=O)N1C[C@H]2C[C@@H](C1)c1cccc(=O)n1C2)C(=O)Nc1ccccc1F,·,3%,0%,·,0%,-7%,·,·
O=c1cnn(Cc2ccc(Cl)c(Cl)c2)c2ccccc12,·,-2%,6%,·,?,-1%,12µM*,24µM*
O=S(=O)(Nc1ccccc1)c1cccc2nsnc12,·,0%,0%,·,?,-2%,?,?
Cc1cc(F)ccc1NCc1ccc([N+](=O)[O-])cc1,?,-20%,-4%,0%,?,0%,?,?
O=C(CSc1nnc(CNc2ccc(F)cc2)o1)N1CCN(C(=O)c2ccco2)CC1,3%,0%,-1%,0%,?,0%,15µM*,24µM*
O=C(NC1CC2CCCC(C1)N2)c1ccccc1 (centres undefined),·,5%,-3%,·,-6%,-3%,·,·
O=C(COc1ccc(/C=C\[N+](=O)[O-])cc1)N1CCOCC1,·,1%,-2%,3%,?,?,-22%,?
COc1cc2cc3c(N)c(C(=O)Nc4sc(C)c(C)c4C#N)sc3nc2cc1OC,?,?,9%,-3%,?,20%,0%,16%
